# Source: PubChem BioAssay
# A number with no mark means an inactive call.
# Assay: budding yeast growth changes without added modifier – OD600, strain BY4716, 24 h, basal condition, primary screen (AID 1173)
# Details: S. cerevisiae BY4716 growth, OD600, 24 h; higher = more signal, called active from +8 up or from −8 down
row,Structure (SMILES),z-score
1,[N-]=[N+]=Nc1ccccc1[C@H]1OC(c2ccc(OCCCO)cc2)=N[C@@]1(Cc1ccccc1)C(=O)NCc1ccccc1,-1.95
2,COCCCNC(=O)[C@]1(CCS(=O)(=O)c2ccccc2)N=C(c2ccc(OCCCO)cc2)O[C@@H]1c1ccccc1,-0.324
3,NC(=O)NCC#Cc1ccc2c(c1)[C@]1(C(=O)N2)[C@H](c2ccc(OCCO)cc2)N2[C@H](c3ccccc3)[C@H](c3ccccc3)OC(=O)[C@H]2[C@@H]1C(=O)N1CCCCCCC1,1.64
4,O=C1C[C@@](C(=O)O)(c2ccc([N+](=O)[O-])cc2)[C@@H](c2ccc(CO)cc2)N1CC12CC3CC(CC(C3)C1)C2,-0.418
5,O=C1C[C@@](C(=O)NCc2ccccc2)(c2ccc([N+](=O)[O-])cc2)[C@@H](c2ccc(CO)cc2I)N1C1CCCCC1,0.432
6,COc1cccc(C[C@H]2C[C@@H](CO[Si](C(C)C)(C(C)C)C(C)C)N3C(=O)[C@]4(C(C)=O)O[C@]23[C@H]2C(=O)N(C)C(=O)[C@H]24)c1,2.01
7,COCC(=C=CC[C@@H](O)c1ccccc1OCCO)C[C@@H](O)COCc1ccccc1,-0.413
8,COC(=O)C(CC#Cc1ccc2c(c1)[C@]1(C(=O)N2)[C@H](C(=O)N2CCc3cc(OC)c(OC)cc3C2)[C@H]2C(=O)O[C@H](c3ccccc3)[C@H](c3ccccc3)N2[C@@H]1c1ccc(O)cc1)C(=O)OC,1.8
9,CN1C(=O)C2C=CC(C(O)COCc3ccccc3)N(Nc3ccccc3)C2C1=O (stereo not given),-0.396
10,Cc1ccccc1C(O)C1C=CC2C(=O)N(Cc3ccccc3)C(=O)C2N1n1cnnc1 (stereo not given),0.232

# Assay: viability profiling in MM1S myeloma cells – cell-based, resazurin fluorescence, basal, 24 h, PK04 Diversity Set, profiling panel (AID 1174);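 also: MM1S multiple myeloma cell line; test concentration not given here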
# Details: higher = more signal, called active from +8 up or from −8 down
row,Structure (SMILES),z-score
1,Cc1cc(C)c(C(O)C2C=CC3C(=O)N(c4ccccc4)C(=O)C3N2Nc2ccccc2)c(C)c1 (stereo not given),-0.307
2,O=C1O[C@H](c2ccccc2)[C@H](c2ccccc2)N2[C@H]1[C@@H](C(=O)N1CCN(c3ncccn3)CC1)[C@]1(C(=O)Nc3ccc(C#CCCO)cc31)[C@H]2c1ccc(OCCO)cc1,-0.901
3,O=C1CSC(c2cccc([N+](=O)[O-])c2)N1c1ccccc1 (stereo not given),-0.0906
4,COC(=O)C(CC#Cc1ccc2c(c1)[C@]1(C(=O)N2)[C@H](c2ccc(O)cc2)N2[C@H](c3ccccc3)[C@H](c3ccccc3)OC(=O)[C@H]2[C@@H]1C(=O)O)C(=O)OC,-0.134
5,COCCCNC(=O)[C@@]1(Cc2ccccc2I)c2ccccc2C(=O)N(Cc2ccccc2Cl)[C@H]1c1ccc(CO)cc1,1.59
6,COC(=O)[C@]1(Cc2ccccc2CN=[N+]=[N-])N=C(c2ccc(OCCCO)cc2)O[C@@H]1c1ccccc1,-4.5
7,CN(C)CCCCCCNC(=O)[C@@H]1C[C@@H]2C(=O)NCC(=O)N2[C@@H]1c1ccc(O)cc1,-1.26
8,COC(=O)c1ccc(OC)c(/C=C\CC(CCc2ccccc2)OC(=O)c2ccncc2)c1 (stereo not given),0.472
9,CCOC(=O)C[C@H]1[C@H](OC(=O)Cc2ccc3c(c2)OCO3)[C@@H](NC(=O)c2ccccc2)c2cc(OCCCO)ccc2N1C(=O)c1ccc2ccccc2n1,0.426
10,CCCNC(=O)[C@@]1(Sc2ccc(C)cc2)CC(=O)N(Cc2ccccc2)[C@@H]1c1ccc(CO)cc1I,-3.26
11,CC1(C)[C@@H]2CC(C(O)C3C=CC4C(=O)N(c5ccccc5)C(=O)C4N3Nc3ccccc3F)=C[C@@H]1C2 (stereo not given in full),0.941
12,COc1ccc(C#Cc2ccc3c(c2)[C@]2(C(=O)N3)[C@H](C(N)=O)[C@H]3C(=O)O[C@H](c4ccccc4)[C@H](c4ccccc4)N3[C@@H]2c2ccc(O)cc2)cc1,-4.88
13,COc1ccc([Si](C)(C)[C@@H]2[C@@H](CCO)O[C@]3(C(=O)N(Cc4ccc(N5C(=O)c6ccccc6Oc6ccccc65)cc4)c4ccccc43)[C@H]2C)cc1,-0.848
14,NC(=O)NCC#Cc1ccc2c(c1)[C@]1(C(=O)N2)[C@H](c2ccc(O)cc2)N2[C@H](c3ccccc3)[C@H](c3ccccc3)OC(=O)[C@H]2[C@@H]1C(=O)NC[C@H](O)c1ccccc1,0.953
15,CO[C@H]1O[C@H](CO)[C@@H](OC(=O)c2ccc(Br)cc2)[C@@H]2OC(=O)[C@H](Cc3cccc(Br)c3)C/C=C/C[C@@H](Cc3cccc(Br)c3)C(=O)O[C@@H]12,-0.402
16,CO[C@H]1O[C@H](CO)[C@@H](OC(=O)Nc2cccc(F)c2)[C@H](OC(=O)Nc2ccc3c(c2)OCO3)[C@H]1OC(=O)Nc1ccc2c(c1)OCO2,-1.53
17,CC(C)C[C@H]1NC(=O)[C@H](C)NC(=O)[C@@]23C(=O)N[C@@H](Cc4ccccc4)C2[C@H](C)[C@@]2(C)O[C@H]2C3/C=C/C/C=C\CNC1=O (stereo not given in full),0.0114
18,Cc1ccc(C(C)CC(O)C2C=CC3C(=O)N(Cc4ccccc4)C(=O)C3N2n2cnnc2)o1 (stereo not given),-0.817

row,Structure (SMILES),z-score
1,COCCCNC(=O)[C@@]1(Cc2ccccc2)COC(c2ccc(OCCCO)cc2)=N1,0.141
2,O=C1c2ccccc2[C@](Cc2ccccc2I)(C(=O)NC2CC2)[C@H](c2ccc(CO)cc2)N1Cc1ccccc1Cl,-0.405
3,CCOC(=O)C[C@H]1[C@H](OC(=O)Cc2ccc3c(c2)OCO3)[C@@H](NC(=O)c2ccccc2)c2cc(OCCCO)ccc2N1C(=O)c1ccccc1,0.103
4,CCOC(=O)C1=CC[C@@H](c2ccc(N(CC)CC)cc2)N(S(=O)(=O)c2ccc(C)cc2)[C@H]1c1ccc([N+](=O)[O-])cc1,-0.095
5,COC(=O)C(CC#Cc1ccc2c(c1)[C@]1(C(=O)N2)[C@H](C(=O)N2CCc3cc(OC)c(OC)cc3C2)[C@H]2C(=O)O[C@H](c3ccccc3)[C@H](c3ccccc3)N2[C@@H]1c1ccc(OCCO)cc1)C(=O)OC,-0.229
6,CC(C)N1C(=O)c2ccccc2[C@](C)(C(=O)O)[C@@H]1c1ccc(CO)cc1,-0.0713
7,C=CCC(OC(C)=O)[C@@H]1[C@@H](N(Cc2ccc(-c3ccccc3)cc2)C(=O)c2cccc3ccccc23)c2cc(OCCCO)ccc2N1C(=O)c1ccc2ccccc2n1 (stereo not given in full),0.0319
8,[N-]=[N+]=Nc1ccccc1[C@H]1OC(c2ccc(OCCCO)cc2)=N[C@@]1(Cc1ccccc1)C(=O)NCc1ccccc1,-3.89
9,COCCCNC(=O)[C@]1(CCS(=O)(=O)c2ccccc2)N=C(c2ccc(OCCCO)cc2)O[C@@H]1c1ccccc1,0.294
10,NC(=O)NCC#Cc1ccc2c(c1)[C@]1(C(=O)N2)[C@H](c2ccc(OCCO)cc2)N2[C@H](c3ccccc3)[C@H](c3ccccc3)OC(=O)[C@H]2[C@@H]1C(=O)N1CCCCCCC1,-0.476
11,O=C1C[C@@](C(=O)O)(c2ccc([N+](=O)[O-])cc2)[C@@H](c2ccc(CO)cc2)N1CC12CC3CC(CC(C3)C1)C2,-0.646
12,O=C1C[C@@](C(=O)NCc2ccccc2)(c2ccc([N+](=O)[O-])cc2)[C@@H](c2ccc(CO)cc2I)N1C1CCCCC1,0.566
13,COc1cccc(C[C@H]2C[C@@H](CO[Si](C(C)C)(C(C)C)C(C)C)N3C(=O)[C@]4(C(C)=O)O[C@]23[C@H]2C(=O)N(C)C(=O)[C@H]24)c1,-0.713
14,COCC(=C=CC[C@@H](O)c1ccccc1OCCO)C[C@@H](O)COCc1ccccc1,1.26
15,COC(=O)C(CC#Cc1ccc2c(c1)[C@]1(C(=O)N2)[C@H](C(=O)N2CCc3cc(OC)c(OC)cc3C2)[C@H]2C(=O)O[C@H](c3ccccc3)[C@H](c3ccccc3)N2[C@@H]1c1ccc(O)cc1)C(=O)OC,1.26
16,CN1C(=O)C2C=CC(C(O)COCc3ccccc3)N(Nc3ccccc3)C2C1=O (stereo not given),-0.825
17,Cc1ccccc1C(O)C1C=CC2C(=O)N(Cc3ccccc3)C(=O)C2N1n1cnnc1 (stereo not given),-0.562
